Measured values from PubChem BioAssay AID1321 (The Scripps Research Institute Molecular Screening Center, 2008).
Out of some 220,000 compounds screened, about 2,600 (1.2%) were called active.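 Rule for the calls: active = activation above the mean of all tested compounds plus 3 SD, set per screening run (cut at about 8.8% in these data); inactive = the rest.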 The sample as a whole holds a higher share of actives than the screen did.

Target: Wee1-like protein kinase (Homo sapiens) (UniProt P30291)
Test: compounds stabilizing Wee1-luciferase fusion – cell-based, HeLa, Wee1K328M-luciferase, luminescence, primary screen (AID 1321);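 note: cells exposed to compound for 20 h before luminescence read; 0% = DMSO alone and 100% = MG132 at 30 µM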
Conditions: HeLa Luc-Wee1K328M stability, at 5 µM, active compounds read high, 100% = proteasome inhibitor MG132 effect

SMILES | reporter increase
O=C(NCCCNCc1ccccc1)c1ccc(/C=N/O)nc1 | 11.4% (active)
CCOc1ccc(CNC(=O)C2CCC(=O)N2C2CCCC2)cc1OC (stereo not drawn) | -2.75% (inactive)
Cc1nc(N2CCCCC2)sc1C=O | -0.49% (inactive)
CN(C)CCCN(Cc1cc2cc3c(cc2[nH]c1=O)OCCO3)C(=O)NC1CCCCC1 | -1.12% (inactive)
O=C(N/N=C/c1cccc([N+](=O)[O-])c1)c1ccncc1 | 2.44% (inactive)
COc1ccc(/C(C)=N/N2CCOCC2)c(O)c1 | 3.27% (inactive)
O=C(NCCN1CCOCC1)c1c(F)c(F)c(F)c(F)c1F | -1.64% (inactive)
Cn1nnnc1SCC(=O)N1CCN(Cc2ccccc2)CC1 | 1.62% (inactive)
Cc1ccc(Cl)c(OCC(=O)NN2CCN(C)CC2)c1 | -4.89% (inactive)
Cc1ccc(NC(=O)/C(=C\c2ccccc2)NC(=O)c2ccco2)cc1 | 2.36% (inactive)
COC(=O)CN(C(=S)Nc1ccc(Cl)cc1)C1CC(=O)N(c2ccc(OC)cc2)C1=O (stereo not drawn) | 0.7% (inactive)
CCOC(=O)c1sc2nc(SC)nc(-c3ccccc3)c2c1N | 0.82% (inactive)
COc1ccccc1N(C)S(=O)(=O)c1ccc(C(=O)NC2CCCCCC2)cc1 | 1.14% (inactive)
Cn1cc(S(=O)(=O)NC(c2ccccc2)c2ccccc2)c(=O)n(C)c1=O | -2.84% (inactive)
O=C(Nc1nc2ccc(S(=O)(=O)N3CCCC3)cc2s1)C1CCCO1 (stereo not drawn) | -1.26% (inactive)
O=C(Nc1ccc(S(=O)(=O)Nc2nccs2)cc1)c1cccc(S(=O)(=O)N2CCOCC2)c1 | -2.58% (inactive)
CCc1ccc2oc(-c3ccc(N)cc3)nc2c1 | 18.6% (active)
S=c1[nH]nc(-c2cccs2)n1/N=C/c1cccs1 | -2.19% (inactive)
CCOC(=O)c1c(C)oc2ccc(OCC(=O)N(CC)CC)cc12 | -2.85% (inactive)
Fc1ccc(Nc2nnns2)cc1 | -1.03% (inactive)
CC(C)Oc1ccc(C(=O)Nc2cc(=O)n(C)c(=O)n2C)cc1 | 11% (active)

SMILES | reporter increase
Cc1cc(=O)[nH]c(N/N=C/c2ccc3c(c2)OCCO3)n1 | 3.95% (inactive)
CS(=O)(=O)c1sc(C(=O)NC(=S)Nc2ccc(OC(F)(F)F)cc2)c2c1C=CCC2 | 3.21% (inactive)
Nc1nc(O)c(CC(=O)O)s1 | -1.29% (inactive)
CCn1c(-c2ccncc2)n[nH]c1=S | 1.46% (inactive)
O=C1C(Cc2ccc(O)cc2)NC(=S)N1Cc1ccccc1 (stereo not drawn) | -2.34% (inactive)
O=C(c1[nH]ncc1-c1ccc(Cl)cc1)C1CO1 (stereo not drawn) | -0.11% (inactive)
Cc1ccsc1/C=N/n1c(=S)[nH]nc(C)c1=O | 11.5% (active)
CC(CNS(=O)(=O)c1ccc(Br)cc1)CN(C)C (stereo not drawn) | -0.62% (inactive)
CCN(CC)CCn1c(N)c(S(=O)(=O)c2ccccc2)c2nc3ccccc3nc21 | 12.4% (active)
CCC(C)Cn1c(O)cc2nn(-c3nc4ccccc4s3)c(=O)c-2c1C (stereo not drawn) | -4.96% (inactive)
CC1CCC(NC(=O)c2ccc(N3CCCC3=O)cc2)CC1 (stereo not drawn) | 0.06% (inactive)
COc1cc2nc(Cl)nc(NCCO)c2cc1OC | -0.52% (inactive)
CN1CCN(c2ccc(CNS(=O)(=O)c3cccc(F)c3)cc2)CC1 | -0.49% (inactive)
CC12C(=O)N(c3ccccc3)C(=O)C1C(c1ccccc1)N1CCCN12 (stereo not drawn) | 1.06% (inactive)
Oc1ccccc1/C=N/n1c(-c2cccs2)n[nH]c1=S | -3.64% (inactive)
COc1ccc(/C=N/Nc2nc3ccccc3o2)cc1OC | 4.92% (inactive)
CCCC(=O)Nc1nc2ccc(NC(=O)c3c(F)c(F)c(OC)c(F)c3F)cc2s1 | 10.8% (active)
O=C(COC(=O)c1ccc(S(=O)(=O)Nc2ccccc2)cc1)NCC1CCCO1 (stereo not drawn) | -1.62% (inactive)
CC(=O)OCCOCn1cnn2c(=O)c(Br)c(C)nc12 | 5.31% (inactive)
S=c1nc2ccccc2c2nc(-c3cccnc3)[nH]n12 | 1.58% (inactive)
O=C(Nc1cccnc1)c1cc([N+](=O)[O-])ccc1Cl | -1.81% (inactive)

SMILES | reporter increase
COC(=O)CC1=NN(c2nc(C)cc(C)n2)C(=O)C1 | 15.3% (active)
CC(=O)NCC(O)c1ccc([N+](=O)[O-])cc1 (stereo not drawn) | -2.38% (inactive)
O=C(Nc1cccc2ncccc12)c1ccc(-c2ccc(Cl)cc2Cl)o1 | 7.64% (inactive)
COc1ccc(-n2c(=S)[nH]c3sc4c(c3c2=O)CCc2ccccc2-4)cc1 | 8.88% (active)
COCCCNC(=O)c1c(F)c(F)c(F)c(F)c1F | 9.02% (active)
CCC(C(=O)OCC(=O)Nc1ccccc1-c1ccccc1)c1ccccc1 (stereo not drawn) | 3.65% (inactive)
COc1cc(OC)c(OC)cc1/C=N/Nc1ncnc2c1[nH]c1ccc(C)cc12 | 0.2% (inactive)
N/C(=N\OC(=O)c1cc(-c2ccccc2)nc2ccccc12)c1ccncc1 | 2.66% (inactive)
CCCCOC(=O)CCCc1ccc([N+](=O)[O-])cc1[N+](=O)[O-] | 12.8% (active)
COc1ccc(NC(=O)COC(=O)CNC(=O)C2CCCCC2)cc1 | 11.6% (active)
CC(CC(=O)Nc1cc(C(F)(F)F)ccc1Cl)c1ccccc1 (stereo not drawn) | -1.69% (inactive)
Cc1ccc(C(=O)Nc2cccc3ncccc23)cc1[N+](=O)[O-] | 54.1% (active)
COC(=O)c1sccc1NN1C(=O)c2ccccc2C1=O | -2.49% (inactive)
O=C(NCc1ccco1)C1CCCN1S(=O)(=O)c1ccccc1C(F)(F)F (stereo not drawn) | -1.13% (inactive)
O=C(NCCCN1CCCCCC1)c1ccc(N2CCCC2=O)cc1 | 2.16% (inactive)
O=C(CCN1c2ccccc2Sc2ccccc21)Nc1ccccc1 | 0.76% (inactive)
COc1ccccc1C(=O)n1nc(-c2ccccc2)nc1N | 0.74% (inactive)
CSCCC(Nc1nc2ccccc2s1)C(=O)O (stereo not drawn) | 1.41% (inactive)
C/C(CC(C)C)=N\Oc1nc(C)cc(C)n1 | -1.74% (inactive)
CC(C)(C)n1nnnc1C(c1cccs1)N(Cc1cccnc1)CC1CCCO1 (stereo not drawn) | 4.79% (inactive)
O=C(N/N=C/c1ccc2c(c1)OCO2)C(=O)N1CCCC1 | 2.71% (inactive)
